Inconclusive results are not listed. Activity calls are given as the source filed them. Unless noted, the call rests on the fitted dose curve; in most records, active means well fitted curve in the direction sought with a large enough effect in the repeat runs; inconclusive means weak or mixed curves; inactive means no such curve, though single readings can be large; an effect the other way counts as inactive or inconclusive.
Tests used:
[1] = qHTS assay to identify small molecule antagonists of the androgen receptor (AR) signaling pathway using the MDA cell line in the presence of 0.5 nM R1881 - cell viability counter screen (AID 1259242); further: nearly all actives have a fitted effect of over 45% in size
In short: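 Live-cell protease fluorescence, CellTiter-Fluor, 30 min at 37C. Cells: MDA-kb2, 3,000/well, preincubated 5 hr. Compounds plus 0.5 nM R1881 final, 16 hr, 37C, 0% CO2.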

[2] = target: Estrogen receptor (Homo sapiens) (UniProt P03372); experiment: qHTS assay to identify small molecule antagonists of the estrogen receptor alpha (ER-alpha) signaling pathway using the BG1 cell line in the presence of 0.1 nM 17-beta-estradiol (AID 1259244); further: nearly all actives have a fitted effect of over 50% in size
In short: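 Luminescence after ONE-Glo (30 min, room temperature) measured ERE-luciferase activity in VM7Luc4E2 cells treated 22 h with compound and 0.1 nM final 17beta-estradiol as stimulator.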

[3] = qHTS assay to identify small molecule HDAC inhibitors (AID 1259364);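 further: wild-type HCT-116 cells with endogenous class I/II HDAC activity; top concentration of the series differs between compounds; nearly all actives have a fitted effect of over 45% in size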
In short: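 HCT-116 (wild type), 1,500 cells/well, overnight; compound 2 hr 37C 5% CO2; HDAC-Glo I/II reagent 30 min RT; luminescence readout.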

[4] = qHTS assay to identify small molecule HDAC inhibitors - cell viability counter screen (AID 1259365); further: series mostly up to about 92 µM; nearly all actives have a fitted effect of over 50% in size
In short: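 Wild-type HCT-116 cells were seeded at 1,500 per well, incubated overnight at 37 C, then exposed to compounds in DMSO for 2hr. Viability was read by CellTiter-Glo luminescence after 30min at room temperature.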

[5] = qHTS assay to identify small molecule agonists of the sonic hedgehog signaling (Shh) pathway - cell viability counter screen (AID 1259366); further: nearly all actives have a fitted effect of over 50% in size
In short: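 NIH/3T3-derived 3T3 Gli1-Luc cells (stable Gli1-responsive firefly luciferase reporter) were seeded, rested 4 hr at 37 C/5% CO2, then exposed to compounds in DMSO for 24 hr; viability was read by CellTiter-Fluor fluorescence in the same wells.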

[6] = qHTS assay to identify small molecule antagonists of the sonic hedgehog signaling (Shh) pathway - cell viability counter screen (AID 1259367); further: nearly all actives have a fitted effect of over 55% in size
In short: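 Viability was read by CellTiter-Fluor fluorescence in the same wells, reagent added 23 hr into compound treatment and incubated 1 hr at 37C. The 3T3 Gli1-Luc reporter cells (2,000/well) received conditioned medium after compound and ran 24 hr.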

[7] = qHTS assay to identify small molecule agonists of the sonic hedgehog signaling (Shh) pathway (AID 1259368; calls by dose curve; further: series mostly up to about 92 µM; nearly all actives have a fitted effect of over 15% in size)
In short: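 Read-out: firefly luciferase luminescence from a Gli1 response element reporter stably integrated in NIH/3T3-derived 3T3Gli1-Luc cells, measured 30 min at room temperature after reagent addition. Compound exposure lasted 24 hr at 37 C, 5% CO2.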

[8] = qHTS assay to identify small molecule antagonists of the sonic hedgehog signaling (Shh) pathway (AID 1259369; calls by dose curve; further: nearly all actives have a fitted effect of over 45% in size)
In short: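 Luminescence readout: firefly Luc under Gli1 response element in 3T3Gli1-Luc cells (NIH/3T3 clone). Antagonist mode, stimulation by conditioned medium; compound exposure 24hr at 37 C, 5% CO2.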

[9] = target: Estrogen receptor beta (Homo sapiens) (UniProt Q92731); experiment: qHTS assay to identify small molecule agonists of the estrogen receptor beta (ER-beta) signaling pathway (AID 1259377; active means well fitted activation curve with a large enough effect in the signal ratio in the repeat runs, not every such curve was filed as active; the % refers to the signal ratio)
In short: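 ER-beta-UAS-bla HEK293T (GripTite) cells carrying a UAS-driven beta-lactamase reporter, in medium with 2% charcoal-stripped FBS, were exposed to compounds for 16 hr at 37C; LiveBLAzer B/G FRET substrate was then added and fluorescence read after 2 hours at room temperature.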

[10] = qHTS assay to identify small molecule agonists of the androgen receptor (AR) signaling pathway in the presence of an antagonist - cell viability counter screen (AID 1259379);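 further: MDA-kb2 human breast cancer cells carrying an MMTV luciferase reporter; series mostly up to about 92 µM; nearly all actives have a fitted effect of over 25% in size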
In short: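 Viability counter screen: CellTiter-Fluor fluorescence, measured in the same wells as the luciferase read-out. MDA-kb2 cells, 3,000/well, with nilutamide at 3.0uM final and compounds at 15 concentrations, 16 hr at 37C, 0% CO2.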

[11] = qHTS assay to identify small molecule agonists of the estrogen receptor beta (ER-beta) signaling pathway - cell viability counter screen (AID 1259380); further: nearly all actives have a fitted effect of over 30% in size
In short: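 Luminescence read-out (CellTiter-Glo, 30 min, room temp) taken in the same wells as the beta-lactamase reporter assay; ER-beta-UAS-bla HEK293T cells exposed to DMSO-dissolved compounds for 16 hr at 37C in 2% charcoal-stripped FBS medium.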

[12] = qHTS assay to identify small molecule antagonists of the estrogen receptor beta (ER-beta) signaling pathway - cell viability counter screen (AID 1259382); further: series mostly up to about 92 µM; nearly all actives have a fitted effect of over 55% in size
In short: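 Luminescent ATP read-out (CellTiter-Glo, 30 min, RT) taken in the same wells as the bla reporter assay. HEK293T ER-beta-UAS-bla cells in 2% charcoal-stripped FBS were exposed to compounds with 1nM E2 for 16 hr at 37C.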

[13] = target: Estrogen receptor (Homo sapiens) (UniProt P03372); experiment: qHTS assay to identify small molecule agonists of the estrogen receptor alpha (ER-alpha) signaling pathway in the presence of an antagonist (AID 1259383; calls by dose curve; further: top concentration of the series differs between compounds; nearly all actives have a fitted effect of over 15% in size)
In short: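 Luciferase luminescence (ONE-Glo, 30min at room temperature) measured in VM7Luc4E2 cells after 22hr compound exposure at 15 concentrations, with 10.0nM ICI-182,780 final present; cells express endogenous ER-alpha and carry four EREs upstream of luciferase.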

[14] = qHTS assay to identify small molecule agonists or antagonists of the thyroid stimulating hormone receptor (TSHR) signaling pathway - wild type cell line counter screen (AID 1259384; calls by dose curve)
In short: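 Counter screen in untransfected Hek293: compounds (15-point titration, triplicate) plus phosphodiesterase inhibitor Ro20-1724 added after 18 h plating; 30 min RT. Intracellular cAMP via competitive d2/cryptate immunoassay, 1 h incubation.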

[15] = qHTS assay to identify small molecule agonists of the estrogen receptor alpha (ER-alpha) signaling pathway in the presence of an antagonist - cell viability counter screen (AID 1259386);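 further: series mostly up to about 92 µM; cells exposed to compounds for 22 h at 37 °C before the viability read; nearly all actives have a fitted effect of over 30% in size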
In short: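 Read-out: CellTiter-Fluor fluorescence after 1hr reagent incubation, measured in the same wells as the luciferase readout. VM7Luc4E2 cells were exposed to 15 compound concentrations with 10.0nM ICI-182,780 for 22hr at 37C.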

[16] = target: Thyrotropin receptor (Homo sapiens) (UniProt P16473); experiment: qHTS assay to identify small molecule antagonists of the thyroid stimulating hormone receptor (TSHR) signaling pathway (AID 1259385; calls by dose curve; further: nearly all actives have a fitted effect of over 20% in size)
In short: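 Antagonist mode: compound-treated TSHR-expressing HEK293 cells were stimulated with 1.5 ng/mL TSH (final) in presence of Ro20-1724 for 30 min at RT. HTRF cAMP detection after 1 h; each compound tested at 15 concentrations, triplicate.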

[17] = target: Estrogen receptor beta (Homo sapiens) (UniProt Q92731); experiment: qHTS assay to identify small molecule antagonists of the estrogen receptor beta (ER-beta) signaling pathway (AID 1259378; active means well fitted inhibition curve with a large enough effect in the signal ratio in the repeat runs, not every such curve was filed as active; the % refers to the signal ratio)
In short: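 Antagonist mode: compounds added to beta-lactamase reporter HEK293T ER-beta-UAS cells stimulated with E2 (1nM final), 16 hr at 37C. LiveBLAzer B/G FRET substrate, 2 hours room temperature, fluorescence read-out.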

Measured: Potency

Estrogen receptor beta (Homo sapiens), sequence (Q92731 whole entry, looked up): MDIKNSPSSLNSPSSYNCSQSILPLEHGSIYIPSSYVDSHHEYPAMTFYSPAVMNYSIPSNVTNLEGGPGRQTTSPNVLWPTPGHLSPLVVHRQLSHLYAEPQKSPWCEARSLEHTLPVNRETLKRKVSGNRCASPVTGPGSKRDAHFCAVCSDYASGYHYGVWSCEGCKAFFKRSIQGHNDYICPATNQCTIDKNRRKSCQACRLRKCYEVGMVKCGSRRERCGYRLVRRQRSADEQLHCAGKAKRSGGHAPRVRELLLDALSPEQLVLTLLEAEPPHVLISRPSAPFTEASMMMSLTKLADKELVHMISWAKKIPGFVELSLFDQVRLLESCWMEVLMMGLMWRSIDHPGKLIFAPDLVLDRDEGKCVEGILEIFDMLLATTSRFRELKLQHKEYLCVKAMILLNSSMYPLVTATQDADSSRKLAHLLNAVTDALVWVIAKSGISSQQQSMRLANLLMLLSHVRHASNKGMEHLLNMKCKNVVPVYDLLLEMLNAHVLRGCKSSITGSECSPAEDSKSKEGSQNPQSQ
Estrogen receptor (Homo sapiens), sequence (P03372 whole entry, looked up): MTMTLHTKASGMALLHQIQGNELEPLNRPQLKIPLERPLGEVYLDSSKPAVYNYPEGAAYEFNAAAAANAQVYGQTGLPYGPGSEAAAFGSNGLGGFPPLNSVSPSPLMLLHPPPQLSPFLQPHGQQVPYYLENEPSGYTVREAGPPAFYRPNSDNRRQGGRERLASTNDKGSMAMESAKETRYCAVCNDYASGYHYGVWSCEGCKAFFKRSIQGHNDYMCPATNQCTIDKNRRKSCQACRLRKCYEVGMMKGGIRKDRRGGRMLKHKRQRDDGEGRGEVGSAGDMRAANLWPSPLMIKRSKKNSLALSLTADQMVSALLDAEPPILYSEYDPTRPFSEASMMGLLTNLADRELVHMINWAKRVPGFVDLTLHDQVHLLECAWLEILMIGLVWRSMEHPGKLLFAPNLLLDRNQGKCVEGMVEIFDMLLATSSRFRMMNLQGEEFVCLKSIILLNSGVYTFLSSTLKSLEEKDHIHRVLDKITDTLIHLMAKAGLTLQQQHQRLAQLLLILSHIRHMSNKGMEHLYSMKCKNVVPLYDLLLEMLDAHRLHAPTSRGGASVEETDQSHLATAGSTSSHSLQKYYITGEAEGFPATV
Thyrotropin receptor (Homo sapiens), sequence (P16473 whole entry, looked up): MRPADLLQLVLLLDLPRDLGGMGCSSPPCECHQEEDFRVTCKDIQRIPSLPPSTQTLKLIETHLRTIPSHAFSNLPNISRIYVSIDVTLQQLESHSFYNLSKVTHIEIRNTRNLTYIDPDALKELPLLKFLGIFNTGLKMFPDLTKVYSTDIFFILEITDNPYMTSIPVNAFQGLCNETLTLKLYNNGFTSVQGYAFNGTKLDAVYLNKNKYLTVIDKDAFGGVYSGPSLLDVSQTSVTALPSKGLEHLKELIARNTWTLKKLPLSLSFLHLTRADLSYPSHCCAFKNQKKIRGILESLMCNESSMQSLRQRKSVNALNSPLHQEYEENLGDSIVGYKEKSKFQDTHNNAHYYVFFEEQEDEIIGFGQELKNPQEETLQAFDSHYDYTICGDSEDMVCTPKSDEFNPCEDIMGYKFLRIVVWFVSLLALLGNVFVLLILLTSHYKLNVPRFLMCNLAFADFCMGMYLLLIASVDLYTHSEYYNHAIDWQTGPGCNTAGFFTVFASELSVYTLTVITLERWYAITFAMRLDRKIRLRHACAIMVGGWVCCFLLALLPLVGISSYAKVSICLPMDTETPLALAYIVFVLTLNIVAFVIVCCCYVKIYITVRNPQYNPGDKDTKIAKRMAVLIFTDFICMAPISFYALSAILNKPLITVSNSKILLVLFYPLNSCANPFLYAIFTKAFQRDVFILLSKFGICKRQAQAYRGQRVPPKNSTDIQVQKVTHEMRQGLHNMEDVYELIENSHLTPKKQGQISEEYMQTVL

CCOc1ccc(OCC)c(Cl)c1
inactive: [1] | [2] | [3] | [4] | [5] | [6] | [7] | [8] | [9] | [10] | [11] | [12] | [13] | [14] | [15]

CCCc1c2oc(C(=O)O)cc(=O)c2cc2c(=O)cc(C(=O)O)n(CC)c12
inactive: [1] | [2] | [3] | [4] | [5] | [6] | [7] | [8] | [10] | [11] | [12] | [13] | [14] | [16] | [15]

C[C@]12C(=O)OC(=O)[C@H]1[C@H]1C=C[C@@H]2C1
inactive: [1] | [2] | [3] | [4] | [7] | [10] | [11] | [12] | [13] | [14] | [15]

C=CCCCCCCCCO
inactive: [1] | [2] | [3] | [4] | [5] | [6] | [7] | [8] | [9] | [10] | [11] | [12] | [13] | [14] | [16] | [15]

CCOc1ccc(NC(N)=O)cc1
inactive: [1] | [2] | [3] | [5] | [6] | [7] | [8] | [9] | [17] | [10] | [11] | [12] | [13] | [16] | [15]

OCc1c2ccccc2cc2ccccc12
inactive: [1] | [2] | [3] | [4] | [5] | [6] | [7] | [8] | [10] | [12] | [13] | [14] | [15]

CCCCCCCOC(=O)CCC
inactive: [1] | [2] | [3] | [5] | [6] | [7] | [8] | [17] | [10] | [11] | [12] | [13] | [14] | [16] | [15]

Reference: PubChem BioAssay (Tox21)
